# A selection: hits, their analogues and other compounds. The true share with any hit is near 4.1%.
# MIN6 prolif – induces beta-cell replication in MIN6 cells | MIN6 cells proliferation, ATPlite luminescence, 48 h; cells starved in 0.2% serum; 100% = growth in 10% serum | hit rate 0.29% among 330,000 | AID 2380 | proliferation, % at 10 µM;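 active means compounds whose signal lies at least 3.5 SD above the mean of all wells on their plate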;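 further: 0% = DMSO-treated cells in low-serum medium and 100% = 10% serum control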
# MPTP inh – permeability transition pore inhibition | isolated mouse mitochondria, Ca2+ swelling absorbance, 30 min | inhibition, % at 10 µM | hit rate 1.4% among 360,000;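 active means inhibition of 50% or more, scaled per plate between neutral and stimulator controls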;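 further: 0% = DMSO wells given calcium and 100% = 1 mM EGTA wells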
# GRIN3A LBD mod – modulators (binders) of human NR3A ligand-binding domain. NR3A LBD differential scanning fluorimetry, Tm shift; 0% = protein alone, 100% = glycine-bound protein. Tm shift relative to glycine control, % at 25 µM. hit rate 2.5% among 340,000. AID 1259313;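 active means melting temperature shift of at least 10% of the positive control shift, at one fixed dose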
# p-CIP stab down – lowers stability of the mouse p/CIP coactivator protein; Q05BA5; F442A p/CIP-EGFP cells, EGFP fluorescence, 16 h; decrease of EGFP signal, % at 10 µM; hit rate 0.01% among 290,000; AID 1984;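 active means EGFP signal decrease of at least 30% at 10 µM or well 3 SD below plate mean, unless failing retest; inactive means the rest, including hits failing retest or dose response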
# FAS-TE inh – FAS thioesterase (human) inhibition; P49327; recombinant FAS-TE, OMFH fluorogenic substrate, fluorescence endpoint; AID 602261; inhibition, % at 15 µM; hit rate 0.67% among 360,000;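 active means compounds whose normalised, plate-corrected inhibition of enzyme fluorescence in the single-dose primary screen is 50% or more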;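 further: 0% = DMSO with enzyme and 100% = substrate without enzyme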
# The depositor's hits bear a star; · = no result shown.
SMILES,MIN6 prolif,MPTP inh,GRIN3A LBD mod,p-CIP stab down,FAS-TE inh
COC(=O)c1cc(OC)c(OC)cc1NC(=S)Nc1cc(Cl)ccc1OC,0.0,24.1,-3.0,-9.5,-3.0
Cc1cccc(NC(=O)c2cc(-c3cc(C)cc(C)c3O)n[nH]2)c1,-7.0,23.3,35.7*,15.6,10.4
COc1cc(C(=O)N2C[C@H]3CC[C@H]2C3)ccc1OC1CCN(C(C)=O)CC1,-2.2,3.1,13.1*,-5.2,-6.3
N#C/C(=C(/O)COC(=O)c1ccc(O)cc1)c1nc2ccccc2[nH]1,-0.5,3.3,-2.1,3.3,-10.6
O=C(C[C@H]1CC[C@H](NC(=O)C2CCOCC2)[C@@H](CO)O1)NCc1ccncc1,·,1.2,·,·,·
COc1ccc(-c2ccoc2)cc1[C@H]1[C@H]2C=CC[C@@H](C)[C@@H]2C(=O)N1Cc1ccccc1,-8.0,-0.4,14.3*,-11.5,22.9
COc1ccc(NC(=O)COc2nsnc2N2CCOCC2)c(OC)c1,-2.3,-0.1,14.0*,-9.2,-0.4
NC(=O)c1ccc2nc(NC(=O)c3ccc(N)cc3)sc2c1,-3.5,-0.7,13.9*,12.8,-1.2
COc1ccc(-c2nc(C#N)c(NCCCN(C)C)o2)cc1OC,-3.1,0.7,-2.7,-12.1,-4.0
O/N=C/c1cccc[n+]1CCCCCC[n+]1ccccc1/C=N/O,2.1,0.9,0.7,-1.3,-8.4
O=C(N/N=C/C(Br)=C\c1ccccc1)c1ccc2nc[nH]c2c1,0.0,0.7,15.4*,-14.4,-10.5
C[C@H](CO)N1C[C@H](C)[C@@H](CN(C)Cc2cncnc2)Oc2cc(Br)ccc2S1(=O)=O,·,0.2,·,·,-2.4
CC1=Nc2ccccc2/C1=C\c1sc(Nc2ccc(C)cc2)nc1O,0.0,3.8,21.4*,3.5,13.0
CN(C)C(=O)N1CCc2ccc([N+](=O)[O-])cc21,·,0.1,·,·,-9.2
COc1cccc(C(=O)Nc2ccc(NC(=O)c3cc4ccccc4o3)c(OC)c2)c1,-2.2,0.5,23.3*,-0.9,0.5
CN(C)C(=O)CCc1ccc2c3c([nH]c2c1)[C@]1(CCC2CCCC2)[C@@H](C(=O)N2CCOCC2)C[C@H](CC(=O)NCC24CC5CC(CC(C5)C2)C4)C(=O)N1CC3,·,-4.9,-0.5,·,19.7
Cc1cc(NC(=O)c2ccc(NC(=O)C3CCCO3)cc2)ccc1Br (stereo unspecified),-4.1,-0.5,11.1*,-1.9,5.4
O=C(CCc1nnc(CCC2CCCCC2)o1)NCCn1cccn1,0.5,-1.6,0.3,-9.9,-7.8
COc1ccc(C(=O)Nc2ccc(OCC(F)(F)C(F)F)c(C(F)(F)F)c2)cc1OC,-3.6,0.9,17.8*,-4.2,26.5
COc1ccc(C(=O)Nc2nc3ccccc3s2)cc1,-4.6,1.5,25.6*,26.3,9.5
CC(C)(C)c1ccc(CC(=O)N2CCC2(C)C(=O)NS(=O)(=O)c2ccc3c(c2)CCO3)cc1 (stereo unspecified),·,-0.2,·,·,-6.6
O=C(CSc1ccc(-c2ccc(Cl)cc2)nn1)Nc1ccc2c(c1)OCCO2,0.0,3.2,11.5*,9.2,1.3
Cc1cccc(N2C(=O)C3C4CC(=O)C(c5ccccc54)C3C2=O)c1C (stereo unspecified),-2.2,0.8,10.7*,-0.1,-2.6
CC(C)(C)c1ccc(C(=O)NCCN2CCOCC2)cc1,-2.8,1.9,1.5,·,-3.3
CC(=O)Nc1ccc(-c2ccnc3c2CC(C(=O)Nc2cccc(C(F)(F)F)c2)O3)cc1 (stereo unspecified),·,-0.1,·,·,13.0
SMILES,MIN6 prolif,MPTP inh,GRIN3A LBD mod,p-CIP stab down,FAS-TE inh
O=C(NC(=S)NCc1ccccc1)C1CCCCC1,-4.0,3.1,18.3*,-8.0,11.6
CC1CCCCC1NC(=O)/C(C#N)=C/c1ccc2c(c1)OCCO2 (stereo unspecified),0.0,·,13.1*,-6.3,·
CCC(CC)NC(=O)c1ccc2nc[nH]c2c1,-3.2,0.4,17.7*,-5.5,-9.5
CCCCCCCCN1C(=O)[C@H](CC(=O)NCc2ccccc2)C[C@@]2(C(=O)OC)CCCCC=C12,·,0.2,·,·,7.7
O=C(NCc1ccc(F)cc1)c1cc(C2CCCCN2C(=O)CCCc2ccccc2)on1 (stereo unspecified),·,0.6,·,·,15.8
COc1ccc(OC)c(/C=N/N(C)c2ccccc2)c1,-3.1,-0.6,·,-7.8,21.5
COc1cc(/C=N/NC(=O)c2ccc(=O)[nH]n2)ccc1O,0.0*,-0.5,-2.7,-3.2,-6.8
CCCCN1CC(COCc2ccccc2)Oc2cccc(Oc3ccccc3)c2S1(=O)=O (stereo unspecified),·,0.5,-3.8,·,28.6
CCc1ccc(NC(=S)Nc2ccc3cn[nH]c3c2)cc1,0.0,0.3,13.7*,6.7,-13.5
CCCn1c(=O)[nH]c(=O)c2c1nc(-c1ccccc1OC(F)F)n2CCOC,-0.8,-1.4,2.4,7.9,-8.5
COC(=O)c1cc(NC(=O)CC2SC(=Nc3ccccc3)N(CCc3c[nH]c4ccccc34)C2=O)cc(C(=O)OC)c1 (stereo unspecified),-6.0,3.8,22.7*,-3.9,28.1

# High-throughput results as filed in PubChem BioAssay.
